# About 2,900 (63%) of roughly 4,600 compounds were called active. The set was probably picked from earlier hits. Not all results are given here. A number with no mark means an inactive call.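 Rule for the calls: active = inhibition of yeast growth at or above a set limit in either of two replicates at 10 µM; inactive = the rest.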
# Test: growth inhibitors of wild-type TIM10 yeast, confirmation, counter-screen for tim10-1 synthetic lethality project, single concentration, luminescence, S. cerevisiae (AID 463215);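 note: isogenic wild-type TIM10 control yeast grown in succinate dextrose medium; this counterscreen used the strain with wild-type TIM10; 0% = yeast with DMSO and 100% = medium wells lacking yeast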
# Conditions: S. cerevisiae tim10 strain growth, BacTiter-Glo luminescence, 24 h; at 10 µM; hits give high values
row,Structure (SMILES),inhibition
1,C[C@@H](NC(=O)OC(C)(C)C)c1nnc(S(=O)(=O)Cc2ccccc2)o1,43.6% (active)
2,CCCc1nc2c(c(=O)c3ccccc3n2C)c(=O)n1C1CCCCCC1,-18.1%
3,O=C(Nc1nc(-c2ccco2)c(-c2ccco2)s1)c1ccco1,39.9% (active)
4,CC[C@@H]1Cc2cc(O)ccc2C2=C1c1ccc(O)cc1C[C@H]2CC,66.3% (active)
5,Cc1cccc(C2=N/C(=C/c3cccs3)C(=O)O2)c1,22%
6,Oc1ccc(/C=N/N(Cc2ccccc2)c2ccccc2)cc1,28.2%
7,Cc1[nH]c2ccccc2c1C(=O)COC(=O)c1c(-c2ccccc2)noc1C,36.8% (active)
8,CCc1sc(C(=O)N2CCN(CC(=O)Nc3cccc(F)c3)CC2)cc1C,60.8% (active)
9,CCOC(=O)C1Sc2[nH]c(=O)sc2C(c2ccc(Cl)cc2)C1C(=O)OCC (centres undefined),48.2% (active)
10,Cc1nn(Cc2ccc(Cl)c(Cl)c2)c(C)c1NC(=O)c1cc(C2CC2)on1,33.2% (active)
11,CNC(=S)N/N=C/c1cn(Cc2ccc(C)cc2)c2ccccc12,53.4% (active)
12,O=C1[C@@H](c2ccccc2)[C@@H](c2ccccc2)N1c1cccnc1,61.4% (active)
13,CCN(CC)CCN(C(=O)c1ccc(S(=O)(=O)N2CCOCC2)cc1)c1nc2cc3c(cc2s1)OCCO3,28.1%
14,Cc1ccc2nc(-c3ccc(SCC(=O)Nc4cc(C)on4)nc3)[nH]c2c1,2.7%
15,O=C(Nc1ccccc1Cl)/C(Cl)=C(\Cl)S(=O)c1ccccc1 (centres undefined),89.6% (active)
16,CN1CCN(c2ccccc2NC(=O)COc2ccc(C3CCCCC3)cc2)CC1,30.4% (active)
17,O=C1c2ccccc2S(=O)(=O)N1CC(O)Cn1c2ccccc2c2ccccc21 (centres undefined),46.1% (active)
18,CC1=C/C(=N\OS(=O)(=O)c2ccccc2)C=CC1=O,-32.8%
19,O=C(/C=C/Sc1ncn[nH]1)c1ccc(Cl)cc1,79% (active)
20,Cc1nc2sc(C(=O)c3ccccc3)c(N)c2c2c1CCCC2,23%
21,N/C(=N\OC(=O)Cc1ccccc1[N+](=O)[O-])c1ccc(Br)cc1,53% (active)
22,CCN1/C(=C\c2ccc3ccccc3[n+]2CC)Sc2cc(C)ccc21,78.1% (active)
23,FC(F)(F)c1cnc(Oc2ccccc2-c2nnc(-c3ccc(Cl)cc3)o2)c(Cl)c1,5.25%
24,COc1ccc2c(CN3CCN(S(=O)(=O)c4cccs4)CC3)cc(=O)oc2c1,-35.7%
25,c1ccc(-c2cn3c(n2)CCc2ccc4cccnc4c2-3)cc1,37% (active)

row,Structure (SMILES),inhibition
1,O=[N+]([O-])c1ccc(C=Nc2ccc(Cl)cc2Cl)s1,44.1% (active)
2,Fc1cccc(Cl)c1CSc1ccc(-c2ccco2)nn1,35.9% (active)
3,CSC1=N/C(=C\C=C\c2cccs2)C(=O)S1,56.8% (active)
4,O=C(CCN1CCc2ccccc2C(O)(c2ccccc2)C1)c1ccc2c(c1)OCCO2 (centres undefined),46.2% (active)
5,O=C1Oc2ccccc2C(=O)/C1=C/c1ccccc1O,57.5% (active)
6,Cc1ccc(/C=N/NC(=S)NC2CCCCC2)o1,11.8%
7,CCOc1ccccc1/C=c1\sc2nc(-c3ccco3)nn2c1=O,48.9% (active)
8,Cc1ccc(NC(=O)c2cccs2)cc1S(=O)(=O)N(C)C,-1.3%
9,O=C(NCc1ccc2c(c1)OCO2)c1c(O)nc2sccn2c1=O,27.8%
10,Oc1c(Cl)cc(Cl)c(Cl)c1Cc1c(O)c(Cl)cc(Cl)c1Cl,89.8% (active)
11,S=C(NCc1ccc(Cl)cc1)NC12CC3CC(CC(C3)C1)C2,23.8%
12,COc1ccc(C(=O)COC(=O)c2ccc([N+](=O)[O-])s2)cc1OC,81.8% (active)
13,CN(C)c1ccnc2sc(C(=O)c3ccccc3)c(N)c12,25.4%
14,c1ccc(-c2nnc3n2NC(c2ccc4c(c2)OCO4)S3)cc1 (centres undefined),59.1% (active)
15,CC1(C)CCSC(/C=C/c2ccccc2)=N1,56.7% (active)
16,CCOC(=O)C1=C(C)N=c2s/c(=C\C(=O)OC)c(=O)n2C1c1ccc(OC)cc1 (centres undefined),53.6% (active)
17,Cc1ccoc1C(=O)Nc1cccc(Oc2ccccc2)c1,61% (active)
18,O=C(NC(Nc1nc2ccc([N+](=O)[O-])cc2s1)(C(F)(F)F)C(F)(F)F)c1ccccc1,77.7% (active)
19,CC1CCCC(C)N1C(=O)CN1CCN(c2nc(-c3ccc(F)cc3)cs2)CC1 (centres undefined),39.2% (active)
20,O=C(Cc1ccccc1)NC(=S)Nc1ccc(N2CCCCC2)cc1,39.8% (active)
21,O=C(Nc1nnc(SCc2c(Cl)cccc2Cl)s1)C1CCCO1 (centres undefined),41% (active)
22,Cc1ccc(C(=O)COc2cccc(NC(=O)c3ccco3)c2)cc1,53.1% (active)
23,CC(C)N(Cc1ccccc1)C(=S)Nc1ccc(OC(F)F)cc1,-14%
24,O=S(=O)(NC1CCCCC1)c1ccc(F)c2ccccc12,29.4%

# From PubChem BioAssay AID463215 (Sanford-Burnham Center for Chemical Genomics, 2010)
